Results on 38 compounds are retold here after PubChem BioAssay (Tox21).

Records with an inconclusive call do not appear. Calls of active or inactive are those of the source. The call rests on the fitted dose curve; in most records, active means well fitted inhibition curve with a large enough effect in the signal ratio in the repeat runs, with a control signal flat; inconclusive means weak or mixed curves, or effect the other way; inactive means flat fitted curve, though single readings scatter; the % refers to the signal ratio.
On the % scale 0 is the no-effect control and ±100 the full control effect; potency means the concentration at half of the fitted maximal effect.

Chain of D(2) dopamine receptor (Homo sapiens) (P14416 whole entry, looked up): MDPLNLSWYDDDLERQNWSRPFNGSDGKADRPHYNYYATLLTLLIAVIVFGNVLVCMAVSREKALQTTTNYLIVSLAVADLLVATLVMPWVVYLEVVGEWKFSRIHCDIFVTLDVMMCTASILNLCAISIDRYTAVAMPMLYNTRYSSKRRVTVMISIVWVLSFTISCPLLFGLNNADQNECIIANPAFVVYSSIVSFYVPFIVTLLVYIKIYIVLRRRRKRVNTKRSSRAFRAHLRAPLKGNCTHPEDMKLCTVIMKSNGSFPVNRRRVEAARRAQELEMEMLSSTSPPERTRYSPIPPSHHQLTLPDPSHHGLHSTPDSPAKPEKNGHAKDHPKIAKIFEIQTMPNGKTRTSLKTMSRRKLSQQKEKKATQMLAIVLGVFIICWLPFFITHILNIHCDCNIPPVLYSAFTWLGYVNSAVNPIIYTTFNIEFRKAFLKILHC

This experiment addresses D(2) dopamine receptor (Homo sapiens) (UniProt P14416). In words: Dopamine D2 receptor (DRD2) small molecule antagonists, cell-based qHTS assay (AID 1963595). The note with it: HEK293-DRD2 cAMP HTRF antagonist mode; series mostly up to 92.4 µM; activity change, negative = inhibition: at the top concentration. In outline:
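HEK293 cells stably expressing DRD2, preincubated with 0.1 mM Ro20-1724 and compounds 10 min, were stimulated with 200 nM NKH477 plus 12 nM quinpirole for 30 min at room temperature; cAMP measured by HTRF (665/620 nm).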
On to `CC(C)OCC1CO1` (stereo not drawn), for which the “activity change, negative = inhibition” value is 15.1% (inactive).

On to `CCCCCCC(CO)CCCC` (stereo not drawn), for which the “activity change, negative = inhibition” value is 0.0894% (inactive).

For the compound `S=C(SSSSSSC(=S)N1CCCCC1)N1CCCCC1`, the activity change, negative = inhibition was 1.15% [at 18.9 µM] (inactive).

Consider `CO[Si](CCCS)(OC)OC`, for which the “activity change, negative = inhibition” value is 0.618% (inactive).

For `NC(=O)C(=O)N/N=C/c1ccc([N+](=O)[O-])o1`, the “activity change, negative = inhibition” value was 2.4% [at 42.5 µM] (inactive).

With `O=C(CCCN1CCC(O)(c2ccc(Br)cc2)CC1)c1ccc(F)cc1`, the Potency is 188 nM (active).

On to `CC(C)OC(=O)C(C(=O)OC(C)C)=C1SC=CS1`, for which the “activity change, negative = inhibition” value was -0.0277% [at 42.5 µM] (inactive).

Take `O=S(O)O`: the activity change, negative = inhibition was -0.433% [at 18.9 µM] (inactive).

Consider `COc1cc(C(=O)NS(=O)(=O)c2ccccc2C)ccc1Cc1cn(C)c2ccc(NC(=O)OC3CCCC3)cc12`, for which the “activity change, negative = inhibition” value is 9.01% [at 42.5 µM] (inactive).

As to `O=C1O[C@@H]2[C@@H](O)[C@H](O)O[C@@H]2[C@H]1O`, the “activity change, negative = inhibition” value is 1.54% (inactive).

Consider `CCc1ccc(CC)cc1`, for which the “activity change, negative = inhibition” value was -0.316% (inactive).

For `CC(C)(C)N(CCO)CCO`, the “activity change, negative = inhibition” value is 3.11% (inactive).

For `O=CCCc1ccccc1`, the “activity change, negative = inhibition” value is 0.936% (inactive).

`Cc1oc(-c2ccccc2)nc1CCC(=O)c1ccc(CC2SC(=O)NC2=O)cc1` (stereo not drawn): the “activity change, negative = inhibition” value is 6.17% [at 42.5 µM] (inactive).

As to `CCCCNc1ccc(NCCCC)c2c1C(=O)c1ccccc1C2=O`, the activity change, negative = inhibition was -5.82% [at 18.9 µM] (inactive).

For `O=C(O)c1ccncc1`, the “activity change, negative = inhibition” value is -3.11% (inactive).

As to `Clc1cc(Cl)c(-c2c(Cl)c(Cl)cc(Cl)c2Cl)cc1Cl`, the “activity change, negative = inhibition” value is 7.66% [at 42.5 µM] (inactive).

Turning to `CC(=O)N(CC(O)CN(C(C)=O)c1c(I)c(C(=O)NCC(O)CO)c(I)c(C(=O)NCC(O)CO)c1I)c1c(I)c(C(=O)NCC(O)CO)c(I)c(C(=O)NCC(O)CO)c1I` (stereo not drawn), the “activity change, negative = inhibition” value is 3.84% [at 42.5 µM] (inactive).

Consider `CCCCCCCCCCCCS(=O)(=O)Cl`, for which the activity change, negative = inhibition is -2.33% [at 18.9 µM] (inactive).

Take `CC/C=C\CCOC(=O)c1ccccc1`: the “activity change, negative = inhibition” value was -12.7% (inactive).

As to `CCc1cc(Cc2cc(CC)cc(C(C)(C)C)c2O)c(O)c(C(C)(C)C)c1`, the “activity change, negative = inhibition” value is 4.13% (inactive).

Consider `CCC1=C(C)CN(C(=O)NCCc2ccc(S(=O)(=O)NC(=O)NC3CCC(C)CC3)cc2)C1=O` (stereo not drawn), for which the “activity change, negative = inhibition” value is 0.905% [at 42.5 µM] (inactive).

As to `CCOC(=O)C1=C(C)NC(C)=C(C(=O)OC)C1c1cccc(Cl)c1Cl` (stereo not drawn), the “activity change, negative = inhibition” value was -7.74% [at 42.5 µM] (inactive).

Take `Clc1ccnc(Cl)n1`: the “activity change, negative = inhibition” value was 12.3% (inactive).

As for `OCC(CO)(CO)COCC(CO)(CO)CO`, the “activity change, negative = inhibition” value was 3.86% (inactive).

On to `OCc1ccccn1`, for which the “activity change, negative = inhibition” value is 14.2% [at 42.5 µM] (inactive).

On to `CCOC(=O)/C=C/C(=O)O`, for which the “activity change, negative = inhibition” value is 13% (inactive).

Take `CCCCC`: the “activity change, negative = inhibition” value was 8.72% (inactive).

As to `Cc1ccc2c(c1)c1c3n2CCNC3CCC1` (stereo not drawn), the “activity change, negative = inhibition” value was 1.74% [at 42.5 µM] (inactive).

`CCOc1ccccc1N`: the “activity change, negative = inhibition” value is -5% (inactive).

Consider `CC(C(=O)O)c1ccc(C(=O)c2ccccc2)s1` (stereo not drawn), for which the “activity change, negative = inhibition” value is 2.61% [at 42.5 µM] (inactive).

On to `CCCCCCC(=O)OCC`, for which the “activity change, negative = inhibition” value is 1.52% (inactive).

Take `NS(=O)(=O)c1cc(C(=O)NN2C[C@H]3[C@H]4CCC(C4)[C@H]3C2)ccc1Cl`: the “activity change, negative = inhibition” value is -0.173% [at 42.5 µM] (inactive).

For `CC1(C)S[C@@H]2[C@H](NC(=O)C(C(=O)O)c3ccccc3)C(=O)N2[C@H]1C(=O)O` (stereo partly drawn), the “activity change, negative = inhibition” value is -7.73% [at 42.5 µM] (inactive).

On to `CC(CC(C#N)(c1ccccc1)C(C)C)N(C)C` (stereo not drawn), for which the “activity change, negative = inhibition” value is -2.44% [at 42.5 µM] (inactive).

With `O=P(O)(O)C(O)(Cc1cccnc1)P(=O)(O)O`, the “activity change, negative = inhibition” value is -1.16% [at 42.5 µM] (inactive).

As to `C=CCCCC`, the “activity change, negative = inhibition” value is 13.6% (inactive).

As to `CCCCCCCC1CCCC1=O` (stereo not drawn), the “activity change, negative = inhibition” value was -3.98% (inactive).
